# Out of some 310,000 compounds screened, about 14,000 (4.5%) showed an effect of 50% or more. Effects have a minus sign here. What follows is part of a selection rich in strong results, with near analogues and random picks from the rest.
# Target: human ether-à-go-go-related gene (hERG) potassium channel (human, UniProt Q12809)
# Experiment: primary screen, population patch clamp on CHO cells stably expressing hERG; higher = less effect of the substance
# 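Further: peak tail current of the secondary pulse compared with the same well before compound.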
# Sequence of human ether-à-go-go-related gene (hERG) potassium channel (Q12809 whole entry, looked up): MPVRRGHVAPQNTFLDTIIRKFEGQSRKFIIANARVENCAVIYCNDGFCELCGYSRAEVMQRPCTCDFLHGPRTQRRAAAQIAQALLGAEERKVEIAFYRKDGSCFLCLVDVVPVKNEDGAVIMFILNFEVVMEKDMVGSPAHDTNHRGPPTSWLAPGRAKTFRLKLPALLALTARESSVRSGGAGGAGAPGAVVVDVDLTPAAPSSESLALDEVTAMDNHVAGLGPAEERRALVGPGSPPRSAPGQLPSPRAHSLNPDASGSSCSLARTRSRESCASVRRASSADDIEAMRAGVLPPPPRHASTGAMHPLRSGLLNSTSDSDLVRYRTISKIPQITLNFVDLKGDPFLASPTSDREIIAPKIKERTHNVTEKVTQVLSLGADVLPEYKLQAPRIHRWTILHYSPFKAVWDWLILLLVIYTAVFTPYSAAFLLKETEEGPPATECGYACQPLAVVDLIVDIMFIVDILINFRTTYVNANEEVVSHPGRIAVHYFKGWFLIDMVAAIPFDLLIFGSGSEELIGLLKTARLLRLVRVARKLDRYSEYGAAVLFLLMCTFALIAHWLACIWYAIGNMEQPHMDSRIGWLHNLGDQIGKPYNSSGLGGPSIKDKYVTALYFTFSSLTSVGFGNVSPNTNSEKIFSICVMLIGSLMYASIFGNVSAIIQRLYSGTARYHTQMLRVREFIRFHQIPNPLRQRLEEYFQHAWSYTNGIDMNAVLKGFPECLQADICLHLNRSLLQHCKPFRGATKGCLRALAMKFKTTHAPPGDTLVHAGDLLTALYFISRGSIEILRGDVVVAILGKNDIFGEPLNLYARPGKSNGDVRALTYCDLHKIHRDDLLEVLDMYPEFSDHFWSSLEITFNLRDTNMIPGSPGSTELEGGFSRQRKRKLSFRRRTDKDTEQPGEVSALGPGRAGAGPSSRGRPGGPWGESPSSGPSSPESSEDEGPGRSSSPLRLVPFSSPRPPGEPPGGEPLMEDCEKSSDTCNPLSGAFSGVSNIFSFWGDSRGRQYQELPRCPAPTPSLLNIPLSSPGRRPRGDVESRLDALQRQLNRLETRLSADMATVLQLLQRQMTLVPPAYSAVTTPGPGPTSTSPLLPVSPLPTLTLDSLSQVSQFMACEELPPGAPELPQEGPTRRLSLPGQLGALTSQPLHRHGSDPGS
row,SMILES,"hERG current change (%, negative = inhibition) at 10uM [%]"
1,C/C(N)=C(/C#N)C(=O)COC(=O)CC1CCCC1,-2.15
2,CCCCNCCOc1ccccc1-c1ccccc1.O=C(O)C(=O)O,-28.2
3,Cc1cc(=O)c2cc(Br)ccc2[nH]1,8.12
4,O=C(CCC1CCCN(Cc2ccncc2)C1)NCc1ccc(F)c(F)c1 (centres unmarked),-13.6
5,Cc1ccc(P(=O)(OCCN2CCOCC2)C(C)(C)C)o1 (centres unmarked),-4.4
6,CC(=O)NC12CC3CC(C)(C1)CC(NC(C)=O)(C3)C2,-11.4
7,COc1ccc(NC(=O)c2cccc(Cn3cc(Br)c([N+](=O)[O-])n3)c2)c(C)c1,-72
8,Cc1ccc(N(CC(=O)N2CCN(Cc3ccccc3)CC2)S(C)(=O)=O)cc1C,-7.28
9,CC[n+]1c(/C=C(\C)SC)sc2ccccc21.COS(=O)(=O)[O-],3.25
10,CC(=O)Nc1sc2c(c1C#N)CCC(C)C2 (centres unmarked),-3.48
11,Cc1ccc(CC(=O)NCCC(=O)O)cc1,16.9
12,COC(=O)C(C)Oc1cc(C)cc2oc(=O)c3c(c12)CCC3 (centres unmarked),-12.7
13,N#C/C(=C\c1cn(Cc2ccccc2)c2ccccc12)C(=O)NCc1ccco1,12.5
14,O=C(Nc1ccc(Br)cc1)C1CCN(C(=O)c2ccc(F)cc2)CC1,-61.9
15,O=S(=O)(NCc1cccnc1)c1ccc2c(c1)OCCO2,0.45
16,CC(C)Nc1ccc(Nc2ccccc2)cc1,-0.32
17,Cc1ccc(NC(=O)COc2cccc(-n3cnnn3)c2)cc1[N+](=O)[O-],-0.307
18,CCOc1ccccc1CNCC1CCCO1.Cl (centres unmarked),11.5
19,Cc1ccc(S(C)(=O)=O)cc1C(=O)Nc1cccc(S(=O)(=O)N2CCCCCC2)c1,-65.2
20,N#Cc1c(-c2ccc(Cl)cc2)ccnc1N1CCOCC1,3.33
21,O=C(NCCc1cn2ccccc2n1)c1cc(COc2ccc3ncccc3c2)on1,-65.7

row,SMILES,"hERG current change (%, negative = inhibition) at 10uM [%]"
1,Cc1ccc(O)c(Nc2nc(-c3ccccc3)nc3ccccc23)c1,14.9
2,Cc1ccc2[nH]c(=O)c(CN(Cc3cccs3)C(=S)NCC3CCCO3)cc2c1 (centres unmarked),8.11
3,CCC(C)(C)NC(=O)CN(Cc1cccs1)C(=O)CCC(=O)Nc1nccs1,-36.6
4,CCCn1cc(NC(=O)c2cc(-c3ccccc3)on2)cn1,-21.5
5,COc1ccc(C(=O)C2CCCN(Cc3ccc4nonc4c3)C2)c(C)c1 (centres unmarked),-20.3
6,Cc1nn(Cc2ccc(C(=O)N3N=C(C(F)F)CC3(O)C(F)F)o2)c(C)c1[N+](=O)[O-] (centres unmarked),-37.3
7,C=CCN(c1ccccc1)S(=O)(=O)c1cccc(C(=O)Nc2ncccc2O)c1,8.35
8,NC(=O)CSc1nnc(-c2cnccn2)n1Cc1ccco1,7.06
9,COC(=O)c1ccccc1C(=O)N1CCCC(CNC(=O)c2ccc(F)cc2)C1 (centres unmarked),11.2
10,O=C(CN(Cc1ccccc1Cl)C(=O)c1csnn1)NC1CCCC1,-13.6
11,O=C(CSc1ccc2nnc(-c3ccccn3)n2n1)NCc1ccco1,-63.1
12,CC1CCN(C(=O)CN2C(=O)c3cccc4cccc(c34)C2=O)CC1,2.37
13,COc1ccc(/C=C(\C#N)C(=O)NC(C)c2ccccc2)cc1O (centres unmarked),-24.2
14,Cc1ccc(C)c(OCc2cc(C(=O)N3CCN(c4ccccc4)CC3)no2)c1,-31.4
15,CCOC(=O)C1(Cc2ccccc2C(F)(F)F)CCN(C2CCN(C(C)C)CC2)CC1,-36.6
16,COc1ccc(CN2CCc3ccccc3C2)c(OC)c1,-28.4
17,COc1ccc(NC(=O)C2=CC(c3ccco3)=NS(=O)(=O)N2C)cc1,0.0772
18,CN(C)C(=C(C#N)C#N)N1CCN(c2ccc(Cl)c(Cl)c2)CC1,-63.2
19,CC1CCc2sc(C(=O)NN)cc2C1 (centres unmarked),21.1
20,O=C(NCc1cccs1)c1cc2c(s1)CS(=O)(=O)C2,-0.732
21,O=C(N/N=C/c1cccc2ccccc12)c1cccs1,20.7

row,SMILES,"hERG current change (%, negative = inhibition) at 10uM [%]"
1,Cc1ccc(C(=O)c2ccccc2C(=O)OCC(=O)NC(C)(C)C)cc1,-0.829
2,CC(=O)NS(=O)(=O)c1ccc(N/C(N)=N/c2nc(C)cc(C)n2)cc1,13.3
3,CC(C)c1ccc(NC2CCCN(C(=O)c3n[nH]c4c3CCC4)C2)cc1 (centres unmarked),5.38
4,Cn1c(=NC(=O)CS(=O)(=O)c2ccccc2)sc2cc([N+](=O)[O-])ccc21,-36.5
5,O=C(Nc1cccc2nsnc12)c1ccc(-c2cccc(Cl)c2)o1,10.4
6,COc1ccc(O[C@H]2C=C[C@@H](c3ccccc3)O[C@@H]2CO/N=C/C[C@@H]2C=C[C@H](OC(C)=O)[C@@H](COC(C)=O)O2)cc1,-9.17
7,[Br-].c1ccc(-c2c[n+]3c(n2-c2ccccc2)SCC3)cc1,-28.4
8,Br.COc1ccc(CNCc2ccc(F)cc2)c(OC)c1,-79
9,O=C(CN1CCCC1)Nc1sc2c(c1C(=O)Nc1ccc(Br)cc1)CCC2,-1.29
10,COc1ccc(NC(=O)CN2CCC(C)CC2)cc1,-4.51
11,Cn1ncc2c(Nc3ccc([N+](=O)[O-])cc3)nc(Cl)nc21,18.9
12,Cc1cc(=O)oc(C)c1C(=O)Nc1ccc2nsnc2c1,9.45
13,CN(C)CCN(C)Cc1ccccc1Sc1cccc2ccccc12.Cl,-65.3
14,CCOc1cccc(CNCCNC(=O)c2nonc2N)c1.Cl,-7.85
15,Cc1cc(=O)n2c3ccccc3n(CC(O)CN3CCN(CCO)CC3)c2c1C#N (centres unmarked),-16
16,Cl.Clc1ccc(CN2C3=NCCCN3c3ccccc32)cc1,-75.1
17,O=C(NCc1ccccn1)Nc1cccc([N+](=O)[O-])c1,11.6
18,COC(=O)C1=C(C)N(Cc2ccccc2)C(=O)N[C@H]1c1cccc(C(F)(F)F)c1,-8.04
19,CCCc1nc(SCC(=O)Nc2cc(C)on2)c2c(=O)n(C)c(=O)n(C)c2n1,-2.26
20,Cc1ccc(NC(=O)C(C)Oc2ccccc2)cc1S(=O)(=O)N1CCCCCC1 (centres unmarked),-7.7
21,COc1ccc(-c2nnc(OCc3nc4ccccc4n3C)c3ccccc23)cc1,-40.2

row,SMILES,"hERG current change (%, negative = inhibition) at 10uM [%]"
1,COc1ccc(CNC(=O)C(C)c2ccc([N+](=O)[O-])cc2)cc1 (centres unmarked),-21.2
2,N#Cc1ccc(CSc2nnc(-c3ccccn3)n2-c2ccc(Cl)cc2)cc1,-51.8
3,COc1ccccc1NCCC(=O)OCC(=O)NCc1ccco1,23.7
4,CCCCOC(=O)Cn1c(=O)c2c(nc3n2CCCCN3c2ccc(C)cc2)n(C)c1=O,-52.8
5,COC(=O)C(NC(=O)c1ccccc1)=C(C)C,0.816
6,COc1ccc(C(=O)Nc2ccc3nc(N4CCCCC4)cc(C)c3c2)c(OC)c1,4.06
7,O=C(NCc1nnc(SC/C=C/c2ccccc2)o1)c1ccco1,-5.97
8,O=C(N/N=C/c1cccc(O)c1)c1ccc(COc2cccc3cccnc23)cc1,22.8
9,CCN(CC)S(=O)(=O)c1ccc(N2CCOCC2)c(NC(=O)CC2OC(=O)c3ccccc32)c1 (centres unmarked),-26
10,Cn1c(=O)c2c(SC3CCCC3)nc(C3CC3)nc2n(C)c1=O,18.8
11,O=C(COc1ccc(Br)cc1CO)Nc1ccccc1,-10.4
12,CC(C)(C)C(=O)Oc1cccc(Nc2ncnc3ccccc23)c1,9.76
13,Cc1ccc(Cl)cc1N1CCN(C(=O)C2CCN(c3nnc(-n4cccc4)s3)CC2)CC1,-16.4
14,O=C(NNC(=O)c1ccc([N+](=O)[O-])o1)c1ccccc1,-6.59
15,N#Cc1cccc(NC(=O)COC(=O)CCc2ccc(S(=O)(=O)N3CCOCC3)cc2)c1,-60.1
16,CN(C)CCCN(C(=O)CCSc1ccccc1)c1nc2cc3c(cc2s1)OCO3.Cl,-48.2
17,CCN(CC)CCCC(C)NC(=O)c1c(NC(=O)c2ccccc2)sc2c1CCCC2.O=C(O)C(=O)O (centres unmarked),-76.9
18,O=C(Cn1cnc2ccccc21)N/N=C/C(Br)=C/c1ccccc1,5.98
19,O=C(CN1CCCC1)Nc1ccc(NC(=O)Nc2ccccc2Cl)cc1,-21.5
20,COc1ccc(CCNC(=O)CCC(=O)Nc2nnc(C(C)C)s2)cc1OC,10.4

# Reference: PMC4336329 (PLoS ONE, 2015)
